# From PubChem BioAssay (NCI)
# Compounds without any hit were thinned out: in the full panel of roughly 83,000, 20% have a hit.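 Results are percent growth after 48 hours of single-concentration exposure. 100 means growth as in untreated cells, lower positive values show inhibition; negative values down to -100 show cell death.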 A number with no mark means an inactive call. Active and inactive are the calls of the source. The calls were made as follows: active = growth percent below 10; inactive = the rest.
# What was measured:
# Assay in all cases: NCI-60 one-dose screen, 48 h (100 = growth as untreated, 0 = no growth, -100 = all killed)
# Conditions in all cases: 10 µM unless noted
# [1] = tested on: MOLT-4 leukemia
# [2] = tested on: SR leukemia
# [3] = tested on: RPMI-8226 leukemia
# [4] = tested on: OVCAR-8 ovarian
# [5] = tested on: OVCAR-5 ovarian
# [6] = tested on: OVCAR-4 ovarian
# [7] = tested on: SK-OV-3 ovarian
# [8] = tested on: IGROV1 ovarian
# [9] = tested on: OVCAR-3 ovarian
# [10] = tested on: HS 578T breast
Structure (SMILES),growth [1],growth [2],growth [3],growth [4],growth [5],growth [6],growth [7],growth [8],growth [9],growth [10]
COC(=O)[C@@H](C)C[C@H](Cc1ccccc1)NC(=O)c1csc([C@@H](C[C@H](C(C)C)N(C)C(=O)[C@@H](NC(=O)CN(C)C)C2CC2)OC(C)=O)n1,16.6%,3.74% (active),34.3%,20.1%,56.3%,54.4%,42.2%,28.4%,1.63% (active),32.3%
O=[N+]([O-])CC(O)C(Cl)(Cl)Cl (stereo not given),107%,98.5%,71.7%,116%,93.6%,94.2%,100%,102%,116%,
O=C(Nc1ccc(O)cc1)C(Cl)(Cl)Cl,104%,96.6%,112%,97.1%,102%,105%,98.2%,100%,124%,112%
O=C(CC1(O)C(=O)N(Cc2ccccc2)c2ccc(Br)cc21)c1ccc(C(=O)NCC2CCC3(CC2)OOC2(CCCCC2)OO3)cc1 (stereo not given),-37.3% (active),-40.7% (active),-7.69% (active),-40.9% (active),12.4%,-34.1% (active),83.4%,-36.2% (active),-84.1% (active),22.6%
COC1OC(CO)C(O)C(O)[CH]1[Hg][O]C(C)=O (stereo not given),91.1%,64.3%,104%,103%,102%,95.6%,117%,86.9%,75.9%,89.8%
COC[C@@H]1C[C@@]2(C)[C@@H](CC[C@@H]3[C@@H]2CC[C@@]2(C)[C@H]3CC[C@]2(C)O)CC1=O,90.4%,83.7%,84.5%,95.8%,97.9%,101%,98.7%,98.9%,106%,
Cn1cc(C2=C(c3cn(C4CCN(Cc5ccccn5)CC4)c4ccccc34)C(=O)NC2=O)c2ccccc21,85.7%,7.89% (active),107%,78.8%,31.2%,76.8%,83.5%,33.9%,90.3%,
COc1cc(C=Nc2cc(Cl)cc(Cl)c2)ccc1N(CCCl)CCCl,58.9%,41.2%,75%,90.5%,105%,99.5%,91.1%,56.7%,91.1%,93.5%
COc1cc2c(cc1OCCCn1c(-c3ccccn3)nc3ccccc31)N=C[C@@H]1CCCN1C2=O,8.22% (active),3.55% (active),-37.5% (active),25.5%,2.58% (active),15.6%,30.8%,-62.3% (active),2.94% (active),-2.53% (active)
CC(=O)O[C@H]1CC[C@@]2(C)C(=CC[C@H]3[C@@H]4C[C@@H](N5CC5)[C@H](C(C)=O)[C@@]4(C)CC[C@@H]32)C1,63.4%,58.6%,79.3%,88.5%,99.5%,80.3%,99.9%,86.2%,109%,98%
NC(CCl)CCl,105%,108%,99.3%,100%,107%,102%,-100% (active),110%,100%,
CCCC[C@H](NC(=O)[C@H]1CCCCN1C)C(=O)N(C)[C@H](C[C@@H](OC(C)=O)c1nc(C(=O)N[C@@H](Cc2ccccc2)C[C@H](C)C(=O)OCC)cs1)C(C)C,12.7%,4.92% (active),10.7%,21%,36.2%,49.5%,-6.08% (active),24.4%,3.86% (active),12.1%
Clc1cccc(Cl)c1Cl,104%,92.7%,110%,112%,97.8%,106%,104%,104%,94.2%,102%
Nc1ccc2c(c1)oc1ccccc12,85%,91%,79.3%,107%,98.3%,103%,115%,110%,103%,104%
CC12CC(=O)C3(SC#N)C(CCC4=CC(=O)CCC43C)C1CCC2=O (stereo not given),22.2%,86.1%,77.5%,89.6%,103%,73.8%,109%,99.2%,42.1%,
OCCCCCNC1CCCCC1,83.9%,89.7%,102%,103%,86.3%,103%,102%,103%,125%,
CCCCCC1(CCBr)C(=O)NC(=O)NC1=O,104%,94.7%,97.5%,97.3%,96.6%,111%,99.1%,112%,104%,
COC(=O)[C@@]1(C)CC[C@]2(C)CC[C@]3(C)C4=CC(=O)c5c(cc(O)c(O)c5C)[C@]4(C)CC[C@@]3(C)[C@@H]2C1,18.3%,51.2%,27%,60.4%,119%,47.4%,58.3%,50.8%,47.9%,79.5%
COC(=O)C12CC(NC(=O)c3csc([C@@H](C[C@H](C(C)C)N(C)C(=O)[C@@H](NC(=O)[C@H]4CCCCN4C)C(C)C)OC(C)=O)n3)(C1)C2,14.3%,15.2%,17.8%,24.8%,46.8%,50.4%,13.2%,19.3%,-17.5% (active),35.3%
O=C(Nc1ccc([As]=[As]c2ccc(NC(=O)c3ccccc3)cc2)cc1)c1ccccc1 (stereo not given),-27.5% (active),0.482% (active),13.7%,-82.1% (active),-89.1% (active),-43.1% (active),-81.5% (active),-40.4% (active),-94% (active),-75.8% (active)
O=C(O)CNC(=O)C(Cl)(Cl)Cl,91.7%,89.8%,92.3%,90.3%,97.1%,99.5%,108%,100%,108%,
C[N+]12CN3CN(CN(C3)C1)C2,123%,138%,88%,100%,82.7%,105%,118%,91.2%,115%,98%
CC1CN1CCCCN1CC1C (stereo not given),86.2%,81.5%,94.4%,102%,102%,112%,103%,107%,103%,
C/C(=C\c1cc(C(F)(F)F)nn1CCNC(=O)OC(C)(C)C)[C@@H]1C[C@@H]2O[C@]2(C)CCC[C@H](C)[C@H](O)[C@@H](C)C(=O)C(C)(C)[C@@H](O)CC(=O)O1,25.1%,28.1%,22.9%,61.8%,68.7%,71.4%,86.3%,49.2%,30.8%,61.3%
O=[N+]([O-])c1ccc(OP(=O)(CCl)N(CCCl)CCCl)cc1 (stereo not given),89.7%,87.9%,104%,100%,99.6%,104%,106%,104%,118%,
